Compounds with a hit are over-represented: about 4.2% of the library has one in this group of screens.
ssDAF12 agonist = activators of S. stercoralis DAF-12 nuclear receptor; HEK293 ssDAF-12/GRIP1 lit1-tk-luc reporter, luminescence; % of 3 µM dafachronic acid response; activation, % at 6.8 µM; actives 1% (n = 370,000);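 active = activation above the mean over all tested compounds plus 3 SD, cut at about 0.9% in these data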;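 also: 0% = DMSO-only wells and 100% = 3 µM delta7-dafachronic acid wells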
hgDAF-12 ag = agonists of H. glycines DAF-12 nuclear receptor | HEK293 GAL4-hgDAF12 UAS-luciferase reporter, agonist luminescence; normalized to butyrate control | activation, % at 6.8 µM | actives 1.8% (n = 370,000);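 active = activation above a cutoff set at the mean of all screened compounds plus 3 SD, cut at about 10% in these data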;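 also: 0% = DMSO wells and 100% = sodium butyrate wells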
esBAF inh = blocks esBAF chromatin remodeling in mouse ES cells | Bmi1-luciferase knock-in reporter, 24 h; 100% = twice the neutral-well signal | reporter increase, % at 12.5 µM | actives 2% (n = 350,000); in the data active = activation above about 40%; inconclusive = no clear call, values can overlap the other calls;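 also: 0% = median of the plate's neutral control wells and 100% = double that signal; a rise in the Bmi1 reporter signal indicates esBAF inhibition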
hcDAF12 agonist = activators of H. contortus DAF-12 nuclear receptor; HEK293 hcDAF-12 lit1-tk-luc reporter, luminescence; 0% DMSO, 100% Δ7-dafachronic acid; activation, % at 6.8 µM; actives 1.4% (n = 370,000); AID 652067;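 active = activation above the mean of all tested compounds plus 3 SD, cut at about 5.5% in these data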;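 also: 100% = response to 3 µM Δ7-dafachronic acid high control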
Wnt act = activates Wnt/beta-catenin signaling in a reporter cell assay. activator, plate reader. activation, % at 9.35 µM. actives 1.2% (n = 300,000); in the data active = activation above about 30%, passing the limit was not always enough; inconclusive = no clear call, values can overlap the other calls;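 also: 0% = neutral control wells and 100% = positive control wells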
DAX1 StAR inh = inhibitors of DAX1 repression of SF-1 activated StAR promoter | HEK293T StAR-luciferase reporter, SF-1/DAX-1 repression relief | inhibition, % at 6.8 µM | actives 1.1% (n = 370,000) | AID 652010;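 active = inhibition above the mean over all tested compounds plus 3 SD, cut at about 3.6% in these data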;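 also: 0% = DAX-1 cells with DMSO and 100% = cells lacking DAX-1 with DMSO; higher inhibition means more luminescence from relief of DAX-1 repression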
Starred values were filed as active, the others as inactive; ? = inconclusive; . = no result given.

SMILES	ssDAF12 agonist	hgDAF-12 ag	esBAF inh	hcDAF12 agonist	Wnt act	DAX1 StAR inh
CCCN1[C@@H]2c3ccc(C4=CCCCC4)c(=O)n3C[C@H]1[C@H](CO)[C@H]2C(=O)NCC	.	.	-0.3	.	.	.
COc1cccc(C=Nc2ccccc2C#N)c1O	2.1*	1.0	-3.8	4.0	-2.6	0.5
COc1ccccc1C(=O)NNC(=O)CCC(=O)NCc1ccccc1	-0.4	1.6	2.3	5.7*	0.9	0.2
Cc1cc2nc(-c3ccc(Cl)cc3)c(CC3CCCCC3)n2c(C)c1Br	1.4*	3.8	.	6.1*	-3.8	3.5
CCCNC(=O)N1C[C@@H](C)[C@H](OC)CN(C)C(=O)c2cc(NC(=O)C3CCC3)ccc2OC[C@H]1C	.	.	-3.9	.	.	.
N=c1oc2cc(O)ccc2cc1C(=O)Nc1ccc(Cl)cc1	-0.7	4.3	57.7*	1.3	47.4*	0.1
CN(C(=O)COC(=O)c1ccc2ccccc2n1)C1CCCCC1	2.1*	0.1	-13.8	0.6	-1.0	0.9
Cc1ccc(CNc2ccc3c(c2)ncn3C(C)C)cc1	-1.1	7.2	68.2*	1.5	0.4	1.8
CCOc1cc(C2c3c(n[nH]c3C)C(=O)N2c2ccc(C)cc2)ccc1O (stereo not given)	-2.0	2.7	14.3	0.1	1.0	0.0
C[C@H](CO)N1C[C@H](C)[C@@H](CN(C)C(=O)Nc2ccccc2)Oc2ccc(NC(=O)Nc3ccc(C(F)(F)F)cc3)cc2CC1=O	.	.	3.1	.	.	.
COc1cccc(-c2nnc(-c3ccco3)o2)c1	-0.9	11.5*	.	5.5	?	3.5
Cc1c(C(=O)NCc2ccoc2)oc2ccc3c(c12)C(=O)CC(C)(C)O3	-0.7	6.3	103.9*	1.0	.	0.4
O=C(CN1CCOc2ccccc21)NC1CCCCCCC1	0.8	-0.7	4.1	5.8*	4.4	-0.3
C[C@H](CO)N1C[C@H](C)[C@H](CN(C)S(=O)(=O)c2cn(C)cn2)Oc2ccc(NS(=O)(=O)c3ccccc3)cc2CC1=O	.	.	-0.6	.	.	.
Oc1ccccc1-c1ccn[nH]1	-1.6	0.8	17.7	0.8	5.1	0.2
O=C(COC(=O)c1ccccc1NC(=O)c1ccco1)NCCC1=CCCCC1	-0.9	4.8	63.1*	2.2	.	0.9
CCC(=O)c1ccc(OCC(=O)Nc2nc(C)cs2)cc1	-0.4	11.9*	33.2	0.6	-0.1	2.3
Nc1ccc(C(=O)NN2C(=O)[C@H](Cl)C2c2ccc(Cl)cc2)cc1 (stereo not given in full)	0.0	4.5	.	5.9*	21.9	-3.4
Nc1nc(Nc2ccc(Cl)cc2Cl)nc(C(F)(F)F)n1	-0.7	5.2	63.9*	0.3	.	0.7
Cc1cccc(NC(=O)c2cnc3sccn3c2=O)n1	-0.6	3.3	5.6	1.0	-2.7	1.1
CCc1ccc(C(=O)/C=C/c2cnn(C)c2C)s1	-0.8	11.7*	55.0*	2.1	23.2	3.1
Cc1ccc(OCc2nc(-c3ccc(Cl)cc3)n[nH]2)cc1	-1.7	0.1	4.0	-2.2	2.9	-0.2
Cc1nn(-c2ccc(Cl)c(Cl)c2)c(=O)c2ccccc12	-0.1	5.3	27.3	3.6	12.7	0.5
C[C@@H]1CN([C@@H](C)CO)S(=O)(=O)c2ccc(C#CCC3CCCC3)cc2O[C@H]1CN(C)Cc1cccc(C(=O)O)c1	.	.	2.8	.	.	.
Cc1ccc2cc(CCNC(=O)c3cccs3)c(=O)[nH]c2c1	-1.2	10.0	54.2*	1.3	29.7	2.2
SMILES	ssDAF12 agonist	hgDAF-12 ag	esBAF inh	hcDAF12 agonist	Wnt act	DAX1 StAR inh
COc1ccc(C(=O)NCC(=O)c2ccccc2)cc1	-0.2	12.4*	-30.7	1.2	16.4	1.6
CC(C)N1CC2(CC(c3ccccc3F)=NO2)CN1C(=O)c1ccco1 (stereo not given)	-0.8	6.4	57.2*	-1.5	0.0	2.3
CN1CCN(Cc2cc(Cl)c3cccnc3c2OC(=O)c2cccs2)CC1	-0.8	-1.3	.	1.9	62.0*	-0.3
O=C(C1CCN(S(=O)(=O)c2cccc3cccnc23)CC1)N1CCN(c2ccccc2)CC1	-1.1	12.1*	3.5	0.7	-2.7	0.1
CCOc1ccc2nc(N3CCCCCC3)sc2c1	.	.	2.6	.	20.9	.
C[C@@H]1CN([C@@H](C)CO)C(=O)Cc2cc(NC(=O)CCC(F)(F)F)ccc2O[C@@H]1CN(C)C(=O)Nc1ccc(F)cc1	.	.	-5.8	.	.	.
CCOC(=O)Cc1csc(NC(=O)c2cnc3sc(C)cn3c2=O)n1	-0.2	6.4	47.3*	6.3*	2.8	1.1
O=C(NC(c1ccc(F)cc1)c1ccc2ccccc2n1)C1CCN(Cc2cccc(C(F)(F)F)c2)CC1 (stereo not given)	-1.4	-4.8	-11.7	-1.0	-2.4	3.7*
COc1ccc(OC)c(S(=O)(=O)N2CCC(C(=O)N3CCN(C4CCCCC4)CC3)CC2)c1	-1.4	-1.1	.	0.2	.	4.2*
CSc1nc(N)nc(SCC(=O)c2ccc(C)cc2)c1C#N	-1.6	2.1	60.8*	-0.3	.	0.2
C[C@@H]1CCCCO[C@H](CN(C)S(=O)(=O)c2ccccc2)[C@H](C)CN([C@@H](C)CO)C(=O)c2cc(NC(=O)Cc3ccccc3)ccc2O1	.	.	5.9	.	.	.
CCCNC(=O)Nc1ccc2c(c1)C(=O)N(C)C[C@@H](OC)[C@H](C)CN(Cc1cccnc1)[C@@H](C)CO2	.	.	-12.0	.	.	.
COc1ccc(C#Cc2ccc([C@@H]3[C@H](CO)N4CCCCN(C(=O)Nc5cccc(F)c5)C[C@@H]34)cc2)cc1	.	.	-11.0	.	.	.
O=C(O)CSc1cc(NS(=O)(=O)c2cccc([N+](=O)[O-])c2)c2ccccc2c1O	1.0*	0.1	5.5	4.1	9.5	-0.8
CO[C@H]1CN(C)C(=O)c2cc(NC(C)=O)ccc2OC[C@H](C)N(CCc2ccccc2)C[C@H]1C	.	.	-0.1	.	.	.
Cc1ccc(NC(=O)c2sc3nc(N4CCOCC4)c4c(c3c2N)CC(C)(C)OC4)cc1	-0.8	1.8	9.4	0.5	4.3	0.7
CCNc1nc(-c2ccc(Cl)cc2)cs1	-0.2	11.7*	89.7*	2.4	.	1.2
CCC(=O)N=c1sc2cc(F)cc(F)c2n1C	0.2	6.3	36.5	6.1*	2.2	-0.7
CC(=O)OC[C@H]1O[C@@H](n2ncc(=O)[nH]c2=O)[C@H](OC(C)=O)[C@@H]1OC(C)=O	.	.	48.0*	.	.	.
COCC1CCN(C(=O)c2oc3c(F)cccc3c2C)C1 (stereo not given)	-1.4	1.7	11.7	-1.7	4.9	0.1
O=[N+]([O-])c1cccc(-c2nc(-c3ccccc3)no2)c1	-0.5	4.9	73.4*	3.4	.	0.7
CC(=O)Nc1sc(C)c(C)c1C(=O)OCC(=O)Nc1ccccc1C(F)(F)F	-1.4	10.7*	0.5	0.8	-2.3	0.6
COc1cccc(S(=O)(=O)Nc2ccc3c(c2)OC[C@@H](C)NC[C@H](C)[C@@H](OC)CN(C)C3=O)c1	.	.	-2.4	.	.	.
Cn1nnc2c(NCc3ccco3)nccc21	-1.7	0.9	.	-1.3	.	0.2
OC(c1ccc(F)cc1)c1ncc(-c2ccccc2Cl)[nH]1 (stereo not given)	0.3	6.5	38.4	1.8	-5.1	1.0
COc1ccc(NC(=O)N(C)C[C@H]2Oc3ccc(NC(=O)NC(C)C)cc3C(=O)N([C@@H](C)CO)C[C@@H]2C)cc1	.	.	2.3	.	.	.

Bioassay records from PubChem BioAssay.
